Assay outcomes: PubChem BioAssay, ICCB-Longwood Screening Facility, Harvard Medical School
Most compounds without a hit are left out; they make up all but 0.52% or so of the library.
Sa growth 42C – inhibitors of Staphylococcus aureus growth at 42 °C; S. aureus RN4220 growth, OD600, 20 h; stronger effect = lower value; relative growth, % (no concentration beside the values); 170,000 tested, 0.53% active; AID 720641;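 active = relative growth at most 50% at the other temperature and 20+ points below 30 °C, or under 10% at both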
Sa helicase inh – blocks Staphylococcus aureus DNA helicase; 120,000 tested, 0.05% active; purified S. aureus helicase, fluorescence unwinding assay; inhibition, % (concentration not given with the values); in the data active = inhibition above about 25%, passing the limit was not always enough
A number is an active result; – = inactive; · = no result given; ! = not confirmed by another sample.

SMILES | Sa growth 42C | Sa helicase inh
Oc1cccc2cccnc12 | 0.2 | ·
CN(C)[C@@H]1C(=O)C(C(N)=O)=C(O)[C@@]2(O)C(=O)C3=C(O)c4c(O)cccc4[C@@](C)(O)[C@H]3[C@H](O)[C@@H]12 | -0.6 | ·
N#CC(C#N)=C(C#N)c1ccc(Nc2ccccc2)cc1 | – | –
CCN(C)CCc1c[nH]c2ccc(OC)cc12 | – | –
O=C(COc1ccccc1)N1CCN(Cc2ccc(Br)cc2)CC1 | – | –
CC(C)(C)c1ccc2ccccc2[o+]1 | · | –
Clc1ccc(CO/N=C(\Cn2ccnc2)c2ccc(Cl)cc2Cl)c(Cl)c1 | -0.4 | ·
O=C(O)Cc1ccc2c(c1)OCO2 | – | –
Nc1c(C(=O)OC2CCCCC2)c2nc3ccccc3nc2n1Cc1ccco1 | – | –
CN(CC(=O)c1ccccc1Br)C1CCCCC1 | – | –
CN(C)C1=Nc2ccccc2P1(O)=S (centres undefined) | – | –
CCCC1COC(Cn2cncn2)(c2ccc(Cl)cc2Cl)O1 (centres undefined) | 5.4 | –
CCn1c(C)cc2c(c1=O)C1(C(=O)Nc3ccccc31)C(C(=O)OC)=C(N)O2 (centres undefined) | – | –
Clc1ccc(CON=C(Cn2ccnc2)c2ccc(Cl)cc2Cl)c(Cl)c1 | 0.0 | ·
CC(=O)N1CCCCC1c1cccnc1.O=[N+]([O-])O.[Ag] (centres undefined) | 5.0 | –
CN1CCC2=C(C1)C(=O)NC1(CCCCC1)N2 | – | –
C=C1C2CC3(C[C@H]4C5C6(C3CC2=O)C4[N+]([O-])(CC)C[C@]5(C)CC[C@@H]6O)[C@@H]1O (some centres undefined) | – | –
CC(C)c1cccc(C(C)C)c1OCCNCCO | – | –
CCOC(=O)c1c(C)n(Cc2ccccc2)c2ccc(O)cc12 | – | –
CCOC(=O)C1=C(N)Oc2c(c(C)nn2-c2ccccc2)C12C(=O)N(C)c1ccccc12 (centres undefined) | – | –
CN(C)CCC(=O)c1ccccc1 | – | –
O=C(CN1CC=C(c2ccccc2)CC1)NCc1cccs1 | – | –
CN(C)[C@@H]1C(=O)C(C(N)=O)=C(O)[C@@]2(O)C(=O)C3=C(O)c4c(O)ccc(Cl)c4[C@@](C)(O)[C@H]3C[C@@H]12 | -0.1 | ·
CCN1CCN(c2ccccc2N)CC1 | – | –
O=c1c2ccccc2nc(-c2ccccc2)n1-c1ccccc1 | – | –
SMILES | Sa growth 42C | Sa helicase inh
CCOC(C(=O)O)(c1ccccc1)c1ccccc1 | – | –
CCN1C(=O)C(=Cc2ccc(O)c(I)c2)C(=O)N(CC)C1=S | – | –
CCN1C[C@]2(COC)CC[C@H](OC)C34C5CC6[C@H](O)C5[C@](O)(C[C@@H]6OC)C(CC32)C14 (some centres undefined) | – | –
CC(=O)OC1CCNC2CCCCC21 (centres undefined) | – | –
CCN(CC)C(=O)c1ccc(NC(=O)Cn2nc(-c3ccccc3)c3ccccc3c2=O)cc1 | – | –
NCCC(=O)OCC1CCCN2CCCCC12 (centres undefined) | – | –
N#CC(C#N)=NNc1ccccc1 | 0.0 | –
N#CC(C#N)=NNc1ccc(-n2ccc(C(F)(F)F)n2)cc1 | -0.4 | –
CCn1nc(-c2cccnc2)nc2c(=O)n(C)c(=O)nc1-2 | -0.2 | –
Oc1cc(Cl)ccc1Oc1ccc(Cl)cc1Cl | -0.7 | ·
Cc1oc2ccccc2c1-c1ccc2ccccc2n1 | 33.6 | –
O=C1NC(=O)C(c2ccccc2)C(=O)N1 | – | –
O=C(CCl)NCc1ccccc1 | – | –
CN1CC=C(c2c[nH]c3ccccc23)CC1 | – | –
CC(=O)[O][Hg][c]1ccccc1 | -0.7 | ·
Clc1ccc(COC(Cn2ccnc2)c2ccc(Cl)cc2Cl)cc1 (centres undefined) | -0.6 | ·
CC1CCN(CC(=O)c2ccc(OC(F)F)cc2)CC1 | – | –
